According to PMC5540273 (PLoS ONE, 2017):

Columns and labels:
Conditions in all cases: concentration: 1 μM, replicates: in singlicate; n = 1
[1] = tested on: LCK
[2] = tested on: LIMK1
[3] = tested on: LIMK2
[4] = tested on: T1, LKB1
T1 construct: gene STK11

[5] = tested on: T2, LOK
T2 construct: gene STK10

[6] = tested on: LRRK2
[7] = tested on: LTK
[8] = tested on: LYN
[9] = tested on: T3, LZK
T3 construct: gene MAP3K13

[10] = tested on: MAK
[11] = tested on: MAP3K15
[12] = tested on: MAP3K1
[13] = tested on: MAP3K2
[14] = tested on: MAP3K3
[15] = tested on: MAP3K4
[16] = tested on: MAP4K2
[17] = tested on: MAP4K3
[18] = tested on: MAP4K4
[19] = tested on: MAP4K5
[20] = tested on: MAPKAPK2
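Further: KINOMEscan kinase panel screen.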

SMILES | %Inh [1] | %Inh [2] | %Inh [3] | %Inh [4] | %Inh [5] | %Inh [6] | %Inh [7] | %Inh [8] | %Inh [9] | %Inh [10] | %Inh [11] | %Inh [12] | %Inh [13] | %Inh [14] | %Inh [15] | %Inh [16] | %Inh [17] | %Inh [18] | %Inh [19] | %Inh [20]
O=C(Nc1n[nH]c2nc(-c3ccccc3O)ccc12)C1CC1 [SB-711880] | 37% | 0% | 0% | 22% | 77% | 0% | 0% | 0% | 20% | 16% | 0% | 0% | 19% | 4% | 0% | 0% | 44% | 58% | 0% | 0%
COC(=O)Nc1nc2ccc(Oc3ccc(NC(=O)Nc4cc(C(F)(F)F)ccc4F)cc3)cc2[nH]1.Cl [GW654607] | 99.3% | 37% | 16% | 0% | 99.1% | 28% | 63% | 86% | 0% | 85% | 0% | 25% | 0% | 0% | 23% | 1% | 0% | 22% | 11% | 29%
O=C(Nc1c(F)cccc1F)c1cc(C(=O)c2ccccc2F)c[nH]1 [GSK1326180] | 8% | 3% | 0% | 0% | 28% | 6% | 0% | 0% | 0% | 0% | 0% | 0% | 0% | 0% | 42% | 0% | 0% | 19% | 0% | 8%
Cc1ccc(NC(=O)c2cccc(N3CCCCC3)c2)cc1-c1ccc(C(=O)NCC2CC2)cc1 [GSK1917008] | 38% | 8% | 100% | 0% | 32% | 22% | 7% | 0% | 0% | 24% | 11% | 17% | 0% | 0% | 28% | 5% | 80% | 16% | 22% | 18%
N#CC1(c2cccc(C(=O)Nc3cccc(Oc4ccc5nc(NC(=O)C6CC6)sc5n4)c3)c2)CC1 | 99.3% | 6% | 0% | 0% | 95.9% | 0% | 0% | 91.4% | 0% | 3% | 0% | 0% | 22% | 0% | 19% | 0% | 58% | 68% | 50% | 0%
CN(c1ccc2c(c1)nc(NCc1ccccc1)n2C)c1ccnc(Nc2ccc(CS(C)(=O)=O)cc2)n1.Cl [GW811603] | 59% | 1% | 0% | 0% | 99.5% | 0% | 37% | 52% | 0% | 33% | 13% | 0% | 0% | 56% | 0% | 0% | 33% | 2% | 0% | 0%
Nc1ncc(-c2cn[nH]c2)c2scc(-c3ccc4c(c3)CCN4C(=O)Cc3ccccc3)c12 [GSK2593067] | 96.5% | 17% | 49% | 2% | 98.6% | 52% | 67% | 80% | 0% | 10% | 22% | 24% | 91% | 79% | 86% | 87% | 98.9% | 27% | 99.6% | 0%
CN(c1ccc(F)c(NC(=O)c2cccc(OC(C)(C)C#N)c2Cl)c1)c1ccc2nc(NC(=O)C3CC3)sc2n1 | 97.9% | 0% | 0% | 11% | 95.4% | 9% | 0% | 93.1% | 46% | 0% | 0% | 0% | 0% | 15% | 0% | 0% | 0% | 75% | 0% | 0%
Cc1ccc(O)cc1Nc1ccnc2ccc(C(C)(C)C)cc12 [GW856805] | 98.6% | 0% | 0% | 33% | 16% | 67% | 11% | 69% | 0% | 23% | 26% | 27% | 32% | 31% | 23% | 43% | 0% | 0% | 4% | 0%
Cl.Cl.NC(CNC(=O)c1cc(Br)c(-c2ccnc3[nH]ccc23)s1)c1ccccc1 (centres unmarked) [GSK1322949] | 3% | 0% | 0% | 69% | 0% | 31% | 0% | 0% | 7% | 19% | 16% | 14% | 27% | 15% | 3% | 56% | 20% | 53% | 4% | 0%
